The campaign covered roughly 52,000 compounds. About 4,300 (8.3%) were called active. No stated cut-off is given here; in the data, active means survival mostly below about 52% (no sharp cut-off); inactive means mostly above about 56%. The full list was thinned out, with actives kept by preference.
What follows are molecules tested on DeltatarO mutant (assay: S. aureus survival, RN4220 and DeltatarO strains – OD600, teichoic acid synthesis inhibitors, primary screen (AID 463173)). Details: S. aureus RN4220 wild type/DeltatarO growth, OD600, 18 h, stronger effect = lower value, screened at 18.75 µg/mL (by protocol).

| SMILES | survival |
| --- | --- |
| COc1cc(OC)c(C2Nc3c(C)cccc3-c3cc(C)nn32)cc1OC (stereo not drawn) | 184% (inactive) |
| Cc1nc2sc(C(=O)Nc3ccc(F)cc3)c(N)c2c(-c2ccc(Br)cc2)c1C(=O)Nc1ccc(Cl)cc1 | 80% (inactive) |
| COC(=O)c1ccccc1NS(=O)(=O)c1cc2c3c(c1)CC(=O)N3CCC2 | 46% (active) |
| CC(C)c1ccc(CNC(=O)c2ccc(N3CCCC3)c(NC(=O)NCc3ccccc3)c2)cc1 | 73% (inactive) |
| COc1ccc(CCN2C(=O)CN=C2Nc2ccc(F)cc2)cc1OC | 78% (inactive) |
| O=S(=O)(Nc1ccc(F)c(Cl)c1)c1ccc(Br)s1 | 10% (active) |
| O=C(O)CSc1nc2ccc(Cl)cc2[nH]1 | 84% (inactive) |
| O=C(NCCc1ccccc1)c1cnn(-c2ccc(F)cc2)c1-n1cccc1 | 58% (inactive) |
| Clc1cccc(-n2ncc3c(NCCc4ccccc4)ncnc32)c1 | 94% (inactive) |
| CCC(C)NC(=O)c1ccc2c(c1)N(Cc1ccccc1)C(=O)c1ccccc1S2 (stereo not drawn) | 92% (inactive) |
| Cc1cccc(CCn2c(=O)c3ccccc3n(CC(=O)Nc3ccccc3F)c2=O)c1 | 76% (inactive) |
| Cn1nc(-c2ccccc2F)c2cc(C(=O)N3CCN(c4ccccc4F)CC3)sc21 | 40% (inactive) |
| C=CCN=C1SC(C)C(=O)N1S(=O)(=O)c1ccccc1 (stereo not drawn) | 57% (inactive) |
| O=S(=O)(c1ccc(F)cc1)N(Cc1nc(-c2ccc(Cl)cc2)no1)C1CCCCC1 | 76% (inactive) |
| Cc1ccc(CCNC(=O)c2ccc3c(c2)nc2n3CCOC2)cc1 | 86% (inactive) |
| O=C(O)c1ccc(-n2c(/C=C\c3ccc(O)cc3)nc3ccccc3c2=O)cc1 | 58% (active) |
| Cc1c(C(=O)N2CCOCC2)oc2c1-c1nn(CC(=O)NCc3ccccc3)cc1CC2 | 79% (inactive) |
| CCOc1ccc(NC(=O)C2CCCN(c3cnccn3)C2)cc1 (stereo not drawn) | 86% (inactive) |
| O=C(c1ccc2c(Cl)c3c(nc2c1)CCCC3)N1CCN(c2ccccc2)CC1 | 20% (active) |
| Cc1ccc(NC(=O)CSc2nc3c(oc4ccccc43)c(=O)n2Cc2ccco2)cc1 | 70% (inactive) |

| SMILES | survival |
| --- | --- |
| Cc1ccc(S(N)(=O)=O)cc1NC(=O)c1c(-c2c(Cl)cccc2Cl)noc1C | 55% (active) |
| COc1ccc(-c2coc3c2c(C)cc2oc(=O)cc(C)c23)cc1 | 82% (inactive) |
| COc1ccc(CNC(=O)CCc2c(C)c3cc4c(C)coc4cc3oc2=O)cc1 | 75% (inactive) |
| CCCC12CN3CC(CCC)(CN(C1)C3c1ccc(OCc3ccccc3)cc1)C2=O (stereo not drawn) | 112% (inactive) |
| Cc1ccc(-n2ncc3c(NCCCc4ccccc4)ncnc32)cc1 | 89% (inactive) |
| O=C(Nc1cccc(C(=O)OCc2cc(=O)n3nc(C4CC4)sc3n2)c1)c1cccc(Cl)c1 | 80% (inactive) |
| CCOc1ccc(CCNS(=O)(=O)c2c(C)nc3scc(C)n3c2=O)cc1OCC | 83% (inactive) |
| Cc1ccccc1NC(=O)c1ccccc1NC(=O)c1ccccc1Cl | 72% (inactive) |
| CCCn1c2ccccc2c2cnn(CC(=O)NC(C)CC)c(=O)c21 (stereo not drawn) | 72% (inactive) |
| CCOc1ccc(CNC(=O)Nc2ccc3c(c2)N(C)C(=O)c2ccccc2S3)cc1 | 75% (inactive) |
| Cc1ccccc1-c1noc(-c2ccc(N3CCC(C)CC3)c([N+](=O)[O-])c2)n1 | 55% (inactive) |
| Cc1ccc(CN2C(=O)CN(C3CCCCCC3)C(=O)C2c2ccc(F)cc2)cc1 (stereo not drawn) | 6% (active) |
| O=C(Nc1cc(C(F)(F)F)ccc1Cl)c1ccc2c(c1)CCN2S(=O)(=O)c1ccccc1 | 48% (inactive) |
| CC(C)(C)C(=O)Nc1c(C(=O)N2CCN(c3ccc(F)cc3)CC2)oc2ccccc12 | 80% (inactive) |
| COc1ccc(C2=C(N3CCN(c4cc(C)ccc4C)CC3)c3ccccc3C2=O)cc1 | 28% (active) |
| CCc1ccc(NC(=O)C2CCCN(S(=O)(=O)c3c(C)noc3/C=C/N(C)C)C2)cc1 (stereo not drawn) | 42% (active) |
| Cc1c(Cl)cccc1NC(=O)C(=O)NCCc1csc(-c2cccc(F)c2)n1 | 76% (inactive) |
| CC(=O)c1cccc(NC(=O)c2nc(-c3ccccc3)n(-c3ccccc3C)n2)c1 | 76% (inactive) |
| Cc1ccc(OCC(=O)Nc2ccc(C(=O)OCc3cc(=O)n4nc(C5CC5)sc4n3)cc2)cc1 | 72% (inactive) |
| Cc1ccc(Cl)cc1NC(=O)c1oc2ccc(S(=O)(=O)N3CCCCCC3)cc2c1C | 93% (inactive) |

| SMILES | survival |
| --- | --- |
| COc1cccc(CNC(=O)C(Cc2ccccc2)NS(=O)(=O)c2ccc3c(c2)CCN3C(C)=O)c1 (stereo not drawn) | 70% (inactive) |
| COc1ccc(N2CCN(C(=O)C3CCN(S(=O)(=O)Cc4ccccc4)CC3)CC2)cc1 | 78% (inactive) |
| Cc1ccc(-c2nc(S(=O)(=O)c3ccc(C)cc3)c(N3CCCCC3)o2)cc1 | 0% (active) |
| CC(=O)c1cccc(NC(=O)Cn2c(=O)c(CNc3ccc(C)cc3)cc3cc4c(cc32)OCCO4)c1 | 91% (inactive) |
| CC(=O)Nc1nonc1-c1nnc(SCc2ccc(C)cc2)n1C | 48% (inactive) |
| Cc1ccc(S(=O)(=O)c2nc(-c3cccs3)oc2SCC(=O)Nc2cc(C)cc(C)c2)cc1 | 70% (inactive) |
| COc1ccc(OC)c(NC(=O)CCCc2nnc3n(C(C)C)c(=O)c4sccc4n23)c1 | 74% (inactive) |
| O=C(CSc1nnc(-c2cccc(F)c2)o1)N1c2ccccc2Sc2ccccc21 | 114% (inactive) |
| Cc1ccc2c(c1)cc(C(=O)Nc1ccc(F)cc1F)n2C | 106% (inactive) |
| CC(C)NC(=O)CSc1nnc(Cc2ccccc2)n1C | 83% (inactive) |
| Cc1ccc(C)c(NC(=O)C(NS(=O)(=O)c2ccc3c(c2)CCC(=O)N3)c2ccccc2)c1 (stereo not drawn) | 113% (inactive) |
| CCOc1ccc(OCC)c(NC(=O)c2csc3c2CCCC3)c1 | -2% (active) |
| Cc1c(CN(C)C(=O)c2cc(-c3ccccc3)nc3ccc(Br)cc23)cnn1C | 30% (active) |
| COC(=O)c1ccc(C2c3c(-c4ccccc4O)n[nH]c3C(=O)N2Cc2ccncc2)cc1 (stereo not drawn) | 90% (inactive) |
| COc1ccccc1C(=O)NCC(=O)O | 76% (inactive) |
| Cc1ccc(S(=O)(=O)c2nc(-c3ccc(F)cc3)oc2N2CCN(c3ccccc3)CC2)cc1 | 107% (inactive) |
| CC(C)(C)c1ccc(C(=O)N2CCC(c3noc(-c4ccc(S(=O)(=O)N5CCCC5)cc4)n3)CC2)cc1 | 89% (inactive) |
| COc1ccccc1NC(=O)Cn1c(=O)n(CC(=O)NCc2ccccc2Cl)c(=O)c2sccc21 | 172% (inactive) |

Reference: PubChem BioAssay AID463173 (ICCB-Longwood Screening Facility, Harvard Medical School, 2010)
